Assay results: PubChem BioAssay (Tox21)
Values joined by “and” are separate entries in the source; they are usually repeats but may differ in a detail not shown here. Equal values may be shown once. Results filed as inconclusive are left out. A call without a number means that no potency is given here. A number with no mark means an inactive call. Active and inactive are the calls of the source. Calls follow the shape of the dose curve; as a rule, active = well fitted curve in the direction sought with a large enough effect in the repeat runs; inconclusive = weak or mixed curves; inactive = no such curve, though single readings can be large; an effect the other way counts as inactive or inconclusive.

What was measured:
[1] = qHTS RealTime-Glo MT Cell Viability Assay in HEK293 cells - 16 hour (AID 1224872); details: RealTime-Glo luminescence; series mostly up to 76.8 µM; also: nearly all actives have a fitted effect of over 50% in size; also: potency is read from the fitted curve at half-maximal effect
Outline: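 Cells + reagent dispensed (600 cells/well, HEK293) → 5 h at 37 C/5% CO2 → 23 nL compound in DMSO pinned → 40 h at 37 C → luminescence read at 0, 8, 16, 24, 32, 40 h.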

[2] = A CellTox Green Cytotoxicity Assay to monitor cytotoxicity in HEK293 cells - 24 hour (AID 1224875); details: CellTox Green fluorescence; series mostly up to 76.8 µM; also: nearly all actives have a fitted effect of over 45% in size; also: potency is read from the fitted curve at half-maximal effect
Outline: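 Tox21 screen in HEK293: membrane-impermeant cyanine dye fluoresces on binding dead-cell DNA; compound pinned 5 h post-seeding, plates held at 37 C, signal read repeatedly through 40 h.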

[3] = A CellTox Green Cytotoxicity Assay to monitor cytotoxicity in HepG2 cells - 16 hour (AID 1224876); details: CellTox Green fluorescence; series mostly up to 76.8 µM; also: nearly all actives have a fitted effect of over 45% in size; also: potency is read from the fitted curve at half-maximal effect
Outline: (§1)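 Measurements at 0, 8, 16, 24, 32 and 40 h of treatment captured CellTox Green fluorescence in HepG2 cells that had been co-plated with reagent and preincubated 5 h at 37 C/5% CO2.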

[4] = A CellTox Green Cytotoxicity Assay to monitor cytotoxicity in HepG2 cells - 24 hour (AID 1224878); details: CellTox Green fluorescence; series mostly up to 76.8 µM; also: nearly all actives have a fitted effect of over 45% in size; also: potency is read from the fitted curve at half-maximal effect
Outline: as §1

[5] = qHTS RealTime-Glo MT Cell Viability Assay in HEK293 cells - 0 hour (AID 1224880); details: RealTime-Glo luminescence; series mostly up to 76.8 µM; also: top concentration of the series differs between compounds; nearly all actives have a fitted effect of over 45% in size
Outline: (§2)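 HEK293 + NanoLuc + prosubstrate, 600 cells/well; 5 h, 37 C/5% CO2; compound 23 nL in DMSO by pintool; 37 C; luminescence read at 0, 8, 16, 24, 32 and 40 h time points.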

[6] = qHTS RealTime-Glo MT Cell Viability Assay in HepG2 cells - 8 hour (AID 1224873); details: RealTime-Glo luminescence; series mostly up to 76.8 µM; also: nearly all actives have a fitted effect of over 55% in size
Outline: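 HepG2 cells mixed with RealTime-Glo MT reagents (NanoLuc plus cell-permeant prosubstrate) were seeded at 600 cells/well, incubated 5 h at 37 C/5% CO2, then pinned with compounds in DMSO; nonlytic luminescence tracked viability during 40 h treatment.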

[7] = qHTS RealTime-Glo MT Cell Viability Assay in HEK293 cells - 40 hour (AID 1224874); details: RealTime-Glo luminescence; max response: active compounds read low; also: nearly all actives have a fitted effect of over 50% in size; also: potency is read from the fitted curve at half-maximal effect
Outline: as §2

[8] = qHTS RealTime-Glo MT Cell Viability Assay in HepG2 cells - 32 hour (AID 1224877); details: RealTime-Glo luminescence; series mostly up to 76.8 µM; also: nearly all actives have a fitted effect of over 55% in size; also: potency is read from the fitted curve at half-maximal effect
Outline: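 Real-time, nonlytic viability: 600 HepG2 cells/well mixed with NanoLuc enzyme plus prosubstrate; 5 h settle, compound (DMSO) added by pintool; luminescence monitored over 40 h at 37 C.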

[9] = A CellTox Green Cytotoxicity Assay to monitor cytotoxicity in HepG2 cells - 40 hour (AID 1224879); details: CellTox Green fluorescence; series mostly up to 76.8 µM; also: nearly all actives have a fitted effect of over 40% in size; also: potency is read from the fitted curve at half-maximal effect
Outline: as §1

Compound	Potency [1]	Potency [2]	Potency [3]	Potency [4]	Potency [5]	Potency [6]	Potency [7]	Potency [8]	Potency [9]	max response [7]
Nc1ccc(N)c2ccccc12	54.9 µM (active)	inactive	54.9 µM (active)	54.9 µM (active)	inactive					
CCCCCCC[N+](CC)(CC)CCCCc1ccc(Cl)cc1		inactive	26.8 µM (active)	26.8 µM (active)	inactive	inactive	1.9 µM (active)	23.9 µM (active)	23.9 µM (active)	
NC(=O)C1(N2CCCCC2)CCN(CCCN2c3ccccc3CCc3ccc(Cl)cc32)CC1	21.3 µM (active)		26.8 µM (active)	23.9 µM (active)	inactive		21.3 µM (active)	23.9 µM (active)	23.9 µM (active)	
O=CC=C(c1ccccc1)c1ccccc1			inactive	inactive	inactive	inactive	17.5 µM (active)	inactive	inactive	
Cc1ccc2oc(CN(Cc3ccccc3)C(=O)Nc3c(F)cc(F)cc3F)c(-c3ccc(Cl)cc3)c2c1	inactive	inactive	inactive	inactive	inactive				inactive	-18.1%
C/C=C1/C(=O)C[C@H]2[C@@H]3CCC4=CC(=O)CC[C@]4(C)[C@H]3CC[C@]12C	43.5 µM (active)	inactive					48.8 µM (active)	inactive	43.5 µM (active)	
CN1CCC(Nc2ncc3ncnc(Nc4ccc(F)c(Cl)c4)c3n2)CC1			21.3 µM (active)	23.9 µM (active)		inactive	10.7 µM (active)		26.8 µM (active)	
Cc1cc(O)c(Cl)c(C)c1Cl	inactive			54.9 µM (active)	inactive			inactive	49 µM (active)	-27.6%
CC(C)(C)CC(C)(C)c1ccc(OCCOCC[N+](C)(C)Cc2ccccc2)cc1	24.5 µM (active) and 21.3 µM (active)		48.9 µM (active) and 19 µM (active)	38.9 µM (active) and 15.1 µM (active)			9.76 µM (active) and 8.49 µM (active)	34.6 µM (active) and 9.52 µM (active)		
CC(C)n1nc(-c2cc3cc(O)ccc3[nH]2)c2c(N)ncnc21	0.477 µM (active)	inactive	inactive		inactive		0.19 µM (active)		23.9 µM (active)	
Cc1nc(-c2ccc3c(c2)CCN(CCC2CCC(NC(=O)/C=C/c4ccc(F)cc4)CC2)CC3)no1 (centres undefined)		inactive	inactive	inactive	inactive	inactive		inactive		
CCC1=C[C@@H]2CN(C1)Cc1c([nH]c3ccccc13)[C@@](C(=O)OC)(c1cc3c(cc1OC)N(C)[C@H]1[C@@](O)(C(=O)OC)[C@H](OC(C)=O)[C@]4(CC)C=CCN5CC[C@]31[C@@H]54)C2	23.9 µM (active)	inactive			inactive		0.0067 µM (active)		inactive	
CCc1oc2ccccc2c1C(=O)c1cc(Br)c(O)c(Br)c1		inactive	inactive	inactive	inactive	inactive		inactive	inactive	
Cc1cc(CCN2CCN(c3nsc4ccccc34)CC2)cc2c1NC(=O)CC2(C)C	13.8 µM (active)	49 µM (active)			inactive		6.92 µM (active)	54.9 µM (active)		
